This passage reports inhibition results from PubChem BioAssay AID1813 (Broad Institute, 2009).

In all, about 300,000 compounds went through this assay and about 2,500 (0.83%) were called active. This is one part of a sample in which actives are shown more often than they occur. Values without a mark were called inactive. Cut-off read from the data, not from the text of the source: active = inhibition above about 60%; inconclusive = no clear call, values can overlap the other calls; inactive = below that.

This assay in a line: 5' untranslated region of α-synuclein, MLPCN primary screen (AID 1813).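 Note: H4 neuroglioblastoma cells stably carrying SNCA 5'UTR luciferase fusion; 0% = DMSO wells and 100% = positive control.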 Conditions: alpha-synuclein 5'UTR reporter, inhibitor activity; active compounds read high; tested at 7.5 µM.
In the case of `CC(NC(=O)c1cccc2ccccc12)c1ccc2c(c1)CCCC2` (stereo not drawn), the inhibition was 5.38%. For `O=C(N/N=C/c1ccc(OC(=O)c2ccccc2Cl)cc1)c1ccc(O)cc1`, the inhibition is -1.64%.

Consider `CN(CC(=O)O)S(=O)(=O)c1ccc2oc3ccccc3c2c1`, for which the inhibition is -11.7%.

For `COc1ccc2sc(N(CCCN(C)C)C(=O)c3ccc(S(=O)(=O)N(C)C4CCCCC4)cc3)nc2c1`, the inhibition was -20%. Regarding `O=C(O)C1CCCCC1C(=O)N1CCN(S(=O)(=O)c2ccc(F)cc2)CC1` (stereo not drawn), the inhibition is -5.32%. Turning to `Cc1ccc(S(=O)(=O)CCC(=O)Nc2nnc(CC(C)C)s2)cc1`, the inhibition was -17%. For `CC(C)C(=O)N1CCN(c2nc(-c3ccccc3)c3c(c2C#N)CC(C)(C)OC3)CC1`, the inhibition is -10.5%. On to `Cc1ccc(C)c(S(=O)(=O)Nc2cc(C)on2)c1`, for which the inhibition was -13.8%. Next, `CCN(CC)CCNCc1ccc(OCc2ccc(Cl)nc2)c(OC)c1`: -27.5%; `CNC(=O)c1csc(Cc2c(Cl)sc3ccc(Cl)cc23)n1`: -10.2%. In the case of `CC[n+]1cc(C)ccc1/C=C/c1ccc(N(C)C)cc1`, the inhibition was 90.6% (active). In the case of `COc1ccc(NC(=O)c2cccc3c2C(=O)N(CC2CCCO2)C3)cc1OC` (stereo not drawn), the inhibition is 32.1%. As for `O=C(Cc1ccccc1)N1N=C(c2ccncc2)CC1(O)C(F)(F)F` (stereo not drawn), the inhibition was 18.6%. `O=S(=O)(c1ccc(F)cc1)N1CCN(C(=S)NC2CCCC2)CC1`: the inhibition is 4.9%. Next, `c1ccc(NCc2cccc3ccccc23)nc1`: 19.1%; `CSc1nc(-c2ccccc2)nc(C(Cl)Cl)n1`: 114% (active). Turning to `COC(=O)C1=C(C)N(c2ccc(C)cc2)/C(=C/c2ccc(O)cc2)C1=O`, the inhibition is -12.4%. Take `C[C@H](NC(=O)c1nc[nH]c1C(=O)NCC(=O)OC(C)(C)C)c1ccccc1`: the inhibition was 24.4%. Turning to `O=c1c2cc(-c3ccccc3)sc2nc2n1N=C(c1cccs1)CS2`, the inhibition is -105%. `Cc1ccc(CN2CCNC(=O)C2CC(=O)NCc2csc(C(C)C)n2)cc1` (stereo not drawn): the inhibition was 9.72%. Under `OCCCNc1nc(-c2ccccc2)c2cc(Cl)ccc2n1` stands 30.4%; under `NC(=O)C1CCN(Cc2nc3c(Br)cc(Br)cc3c(=O)[nH]2)CC1`, 31.8%; under `COc1ccc(Nc2ccc([N+](=O)[O-])cn2)cn1`, 8.18%. Take `COC(=O)c1ccc(NS(=O)(=O)c2cc3c4c(c2)C(C)C(=O)N4CCC3)cc1` (stereo not drawn): the inhibition is 8.87%.

With `COc1cccc(/C=N/Nc2ncc(C(F)(F)F)cc2Cl)c1O`, the inhibition is 76.7% (active). Turning to `CC1CN/C(=C\C(=O)c2ccc(Br)cc2)C(=O)N1` (stereo not drawn), the inhibition was 62% (active). `COc1ccc(C(=O)C2CCCN(S(=O)(=O)c3cccc(C)c3)C2)c(C)c1` (stereo not drawn): the inhibition is -3.32%. Under `O=C(c1ccc(F)cc1)N1CCC(n2nnc3ccccc32)CC1` stands 6.11%; under `CCC(=O)Nc1ccc2nc(C)n(Cc3ccccc3Cl)c(=O)c2c1`, 11.1%; under `Cc1ccc(SCc2c(C(=O)N/N=C/c3cccnc3)nnn2-c2nonc2N)cc1`, -2.9%. Consider `Cc1cccc(NC(=O)c2nc(S(=O)(=O)Cc3ccccc3)ncc2Cl)c1`, for which the inhibition is 84.8% (active). In the case of `COc1ccc(Nc2cc(C)nc(-n3nc(C)cc3C)n2)cc1`, the inhibition was 92.8% (active). For the molecule `COc1ccc(CNC(=O)CSc2n[nH]c(N)n2)cc1OC`, the inhibition was 4.62%. On to `Cc1nc2ccccn2c1C(=O)NN=C1CCN(C)CC1`, for which the inhibition was 18%.

For `COC(=O)c1c(NC(=O)c2ccc(S(=O)(=O)N3CCOCC3)cc2)sc2c1CCN(C(C)C)C2`, the inhibition is -85.3%.

Turning to `CCOC(=O)c1cnc(-n2nc(C)cc2C)nc1NNc1cc(C)nc(-c2ccccc2)n1`, the inhibition was 105% (active). Under `CN(CC(=O)NCc1cccnc1)S(=O)(=O)c1cc(Cl)ccc1Cl` stands 5.11%. Next, `CSCCC(NS(=O)(=O)c1ccc2c(c1)oc(=O)n2C)C(=O)NC1CCCc2ccccc21` (stereo not drawn): 1.15%. For `Cc1ccc2nc(-c3ccc(SCC(=O)Nc4cc(C)on4)nc3)[nH]c2c1`, the inhibition is -160%. `COc1ccc(S(=O)(=O)NCC(c2ccc(C)cc2)N2CCN(C)CC2)cc1OC` (stereo not drawn): the inhibition is -8.67%. Regarding `CCOc1cc(N2CCOCC2)c(OCC)cc1NC(=O)COc1cccc(Cl)c1`, the inhibition is 9.4%.

Turning to `Cc1ccccc1-c1ccc(Nc2ccc(C(=O)N3CCOCC3)cc2)nn1`, the inhibition is 10.1%. In the case of `CCOC(=O)c1cnc(-n2nc(C)cc2C)nc1Nc1cccc(C(C)=O)c1`, the inhibition was 17.6%.

With `CCCOc1cccc(C(=O)Nc2nnn(CCC)n2)c1`, the inhibition is -87.6%. Consider `O=C1CCCc2c1[nH]c1ccc(Br)cc21`, for which the inhibition was 89% (active). Under `COc1cc2c(cc1OC)C(c1ccncc1)CC(=O)N2` (stereo not drawn) stands 21.6%. Under `O=C(CN1CCN(c2ncccn2)CC1)Nc1ccccc1C(F)(F)F` stands -6.88%. With `CN1CCN(C2Cc3ccc(Cl)cc3Sc3ccc(F)cc32)CC1` (stereo not drawn), the inhibition was 104% (active). For `CCCCn1c(=O)c(C(C)=O)c(O)c2ccccc21`, the inhibition was -6.66%. Regarding `Cc1nc2cccnc2nc1C`, the inhibition is -3.08%. Take `Cn1c(Cc2cccs2)nnc1SCC(=O)Nc1ccccc1`: the inhibition is 11%. As for `CCOc1ccc(NC(=O)c2ccc(NC(=O)COC(=O)c3ccc(NC(=O)CC#N)cc3)cc2)cc1`, the inhibition was -88.1%. With `CCC1(CC)C(=O)C2=C3C1[C@H](C(=O)OC)C=C(C(=O)OC)C[C@H]3[C@H]1C(=O)N(Cc3ccccc3)C(=O)[C@H]1[C@H]2C` (stereo partly drawn), the inhibition is 6.19%.

In the case of `CCOc1cc(NC(=O)c2ccccc2C(=O)O)c(OCC)cc1NC(=O)c1ccccc1F`, the inhibition was 11.7%. In the case of `O=C(O)c1cc2c(cc1NC(=O)c1c(F)cccc1Cl)OCCCO2`, the inhibition was 23.8%.

In the case of `CCOC(=O)c1c(NC(=O)c2ccc(S(=O)(=O)N(C)CC3CCCO3)cc2)sc2c1CC(C)(C)NC2(C)C` (stereo not drawn), the inhibition was 0.581%. For `COc1cccc(/C=C/c2ccc3ccccc3n2)c1OC(C)=O`, the inhibition was 83.1% (active). For `O=[N+]([O-])/C=C/c1ccc2c(ccn2Cc2ccccc2)c1`, the inhibition is 84.5% (active).

As to `Cc1ccc(-c2cc(=O)c3ccc(F)cc3[nH]2)cc1`, the inhibition is -68.9%. For `Cc1cccc2cc3c(N)c(C(=O)N4CCCc5ccccc54)sc3nc12`, the inhibition is 85.2% (active). With `COc1ccc(NC(=O)Cn2ncn3c(cc4ccccc43)c2=O)c(OC)c1OC`, the inhibition is 30%.

Regarding `CCNC(=S)N1CCC(c2nc3cc(C)c(C)cc3[nH]2)CC1`, the inhibition was -15.5%. Consider `CCN(CC)S(=O)(=O)c1ccc(-c2cn3ccc(C)cc3n2)cc1`, for which the inhibition was -169%. Under `CCc1ccc2c(c1)C1(NN=C(c3ccccc3)S1)C(=O)N2` (stereo not drawn) stands 71.7% (active); under `O=c1c2ccccc2nc2n1C1(CCCCC1)Cc1ccccc1-2`, 0.0175%. Under `Cc1c(Cl)c([N+](=O)[O-])nn1CCCC(=O)Nc1cc(Cl)ccc1Cl` stands 12.6%. For the molecule `Cc1nn(CC(=O)Nc2nc3ccccc3s2)c(C)c1[N+](=O)[O-]`, the inhibition is 5.8%. In the case of `COc1cccc(/C=N/NC(=O)c2[nH]nc3c2CCc2ccccc2-3)c1O`, the inhibition was 76.4% (active). Consider `CC[C@H]1CN2CCc3cc(OC)c(OC)cc3[C@@H]2C[C@@H]1C[C@H]1NCCc2cc(OC)c(OC)cc21`, for which the inhibition was 109% (active). Take `COc1cc2ccccc2cc1C(=O)Nc1nc(C)c(C(C)=O)s1`: the inhibition is -106%. As for `COC(=O)c1scc(C)c1NC(=O)CSc1ccc(Cl)cc1`, the inhibition is 14.7%. Under `COCC(=O)N=Nc1c(O)[nH]c2ccccc12` stands 3.62%; under `O=C(NC1CCCC1)C(c1ccc(N2CCOCC2)cc1)N(C(=O)c1ccco1)c1ccccc1F` (stereo not drawn), -5.34%; under `COc1ccc(S(=O)(=O)Nc2ccc3c(c2)OCO3)cc1Cl`, -17.5%. As for `O=C(Cc1ccc(-n2c(=O)c3sccc3n(Cc3ccc(F)cc3)c2=O)cc1)NCc1ccco1`, the inhibition is 11.3%. For `COC(=O)C1(C)NC(c2ccccc2OC)C2C(=O)N(c3ccccc3)C(=O)C21` (stereo not drawn), the inhibition is 0.536%. Under `CCOc1cc(N2CCOCC2)c(OCC)cc1NC(=O)c1cc(C)nc2ccccc12` stands 7.38%. On to `CCc1cc(-c2nnc(SCC(=O)NC3CC3)n2C)cs1`, for which the inhibition is -4.18%. On to `COc1ccc(C)c(Cn2c(-c3nonc3N)nc3ccccc32)c1`, for which the inhibition is 76.2% (active). `CCOC(=O)C(C)Oc1cccc2c(=O)n(CC(=O)NCCc3ccc(OC)c(OC)c3)ccc12` (stereo not drawn): the inhibition is 12.9%. Take `CCN(CC)c1ccc(/C=N/NC(=O)CNC(=O)c2cccnc2)cc1`: the inhibition is 5.51%. Turning to `COc1cccc(-c2cc(C(=O)N3CCN(c4ccccc4OC)CC3)no2)c1`, the inhibition was -4.47%.

As to `Cc1ccc(CNC(=O)CCNS(=O)(=O)c2cccc3nonc23)cc1`, the inhibition is 9.75%.

With `O=C(NCc1cccnc1)C12CC3CC(CC(C3)C1)C2`, the inhibition is 16.2%. With `Cc1cc(Nc2ccc(Cl)cc2)nc(N2CCOCC2)n1`, the inhibition was -19%.

For `Clc1ccc(-c2cc(-c3ccccn3)on2)c(Cl)c1`, the inhibition is 108% (active).

For the molecule `NC(=O)CCC(NS(=O)(=O)c1ccc(Cl)cc1)C(=O)NCc1ccccc1Cl` (stereo not drawn), the inhibition was -12.6%. Regarding `COc1cccc(C(=O)n2ccc(-c3cccs3)n2)c1`, the inhibition is 2.56%. As to `CCN(CC)S(=O)(=O)c1ccc(N2CCCC2)c(NS(=O)(=O)c2cccs2)c1`, the inhibition is -11.1%. `CC(=O)c1ccc(NC(=O)CCc2nnc3ccc(NCc4ccco4)nn23)cc1`: the inhibition was -95.3%. In the case of `Cc1ccc(/C=C2\CCn3c2nc2cc(C(=O)O)ccc2c3=O)c(C)c1`, the inhibition is -20%. Consider `Cc1ccc(NC(=O)Cn2nnc(C(=O)NCc3ccco3)c2N)c(C)c1`, for which the inhibition was -2.22%. In the case of `COc1cccc(/C=N/Nc2cc(C)nc(-c3ccccc3O)n2)c1O`, the inhibition was 82.8% (active).

Usually inhibition stands for the relative decrease from the control value, in per cent.
